CRFR2-BP antag: antagonists of CRF-BP/CRF-R2 complex, primary screen, cell-based, HEK293, calcium dye fluorescence, uHTS; CRF-induced calcium fluorescence; inhibition, % at 11.8 µM; actives 0.59% (n = 350,000); AID 588475, 2011;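 active = inhibition of the ligand-induced calcium signal above about 50% at the single tested concentration, limit read from the data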
CRFR2-BP ag: agonists of CRF-BP/CRF-R2 complex, primary screen, cell-based, HEK293, calcium dye fluorescence, uHTS. calcium dye fluorescence (FLIPR); percent of saturating CRF peptide response. activation, % at 13.2 µM. actives 0.46% (n = 350,000). AID 588473, 2011;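 active = activation of at least 50%, plus an integration ratio under a set limit after plate pattern correction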;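 also: plate controls were neutral control wells without compound for no effect and CRF at EC100 for full effect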
Cardio protect: cardioprotection against H2O2-induced cell death, primary screen, uHTS, H9c2 cells, ATPLite luminescence; H9c2 cardiomyocytes, H2O2 injury protection, 2 h; protection from H2O2 cell death, % at 20 µM; actives 0.63% (n = 360,000);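 active = compounds giving at least 50% protection of heart cells from peroxide-induced death in the single-dose screen, raw or plate-pattern-corrected value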;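 also: 0% = DMSO wells with peroxide and 100% = DMSO wells without peroxide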
FAS-TE inh: FAS thioesterase domain inhibitors, primary screen, biochemical, fluorescence intensity, uHTS; recombinant FAS-TE, OMFH fluorogenic substrate, fluorescence endpoint; inhibition, % at 15 µM; actives 0.67% (n = 360,000);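 active = compounds whose normalised, plate-corrected inhibition of enzyme fluorescence in the single-dose primary screen is 50% or more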;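 also: 0% = DMSO with enzyme and 100% = substrate without enzyme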
aDG glyco up: activators of alpha-DG glycosylation, primary screen, uHTS, Pro5-aDG cells, AlphaScreen; actives 0.22% (n = 360,000); AID 624168, 2012; activation, % at 10 µM; alpha-DG glycosylation AlphaScreen (IIH6); 0% Pro5, 100% B10-LARGE cell signal;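 active = activation of at least 8% versus controls, or a plate z-score of at least 8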;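 also: Pro5 are CHO cells carrying HIG-tagged alpha-DG that lacks glycosylation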
PfG6PD inh: PfG6PD enzyme inhibitors, primary screen, biochemical, fluorescence intensity, uHTS; actives 0.78% (n = 350,000); glucose-6-phosphate dehydrogenase-6-phosphogluconolactonase (Plasmodium falciparum 3D7); PfGluPho enzyme, NADPH resazurin-diaphorase fluorescence; inhibition, % at 20 µM;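 active = inhibition reaching at least a set limit at 20 µM in the primary screen, cut at about 59% in these data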;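 also: 0% = DMSO wells with substrate and 100% = DMSO wells lacking glucose-6-phosphate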
* hit, by the source's call; . = no result shown; ! = repeats disagree. Most compounds without a hit are left out; they make up all but 3.2% or so of the library.

SMILES | CRFR2-BP antag | CRFR2-BP ag | Cardio protect | FAS-TE inh | aDG glyco up | PfG6PD inh
CC(C)OC(=O)CC(=O)c1sc2nc3c(cc2c1N)CN(C)CC3 | -72.1 | 102.7* | . | . | . | 47.0
O=C(COc1ccc(/C=N/NC(=O)c2cccnc2)cc1)Nc1ccccc1 | -5.6 | -0.6 | 18.9 | -3.6 | 0.0 | 0.2
O=[N+]([O-])c1cccc(/C=N/NC2=NCCCCC2)c1 | 51.8* | -1.7 | 2.0 | 3.2 | 0.7 | -1.5
COC(=O)c1ccc2[nH]ccc2c1 | 0.1 | -0.2 | -3.6 | -3.5 | -0.2 | 2.8
CCOC(=O)c1c(NC(=O)C(=O)N/N=C/c2ccc(O)c(OC)c2)sc2c1CCCCC2 | 54.7* | -1.6 | 53.4* | 22.8 | -0.1 | 14.3
O=C(Nc1cscc1S(=O)(=O)c1ccccc1)c1ccccc1Cl | 22.4 | 1.2 | -6.4 | 10.3 | 0.0 | 7.4
Cc1ccc(CCNC(=O)C2CCC(=O)N2C(C)C)cc1 (stereo unspecified) | -22.2 | 9.7 | 5.3 | -8.2 | -0.1 | 14.1
O=C(Nc1cc(Br)ccc1O)c1cc(-c2ccc3c(c2)OCO3)on1 | 70.0* | -2.3 | -9.4 | -11.8 | 0.0 | -18.9
COc1ccc(C)cc1NC(=O)N1CCCc2ccccc21 | 52.6* | 1.8 | -0.7 | 3.5 | 0.0 | -0.2
Cc1nnc(SCC(=O)N2c3ccccc3CC2C)[nH]c1=O (stereo unspecified) | 2.1 | 10.2 | 7.2 | -6.8 | 0.1 | 12.3
Cc1cccn2c(=O)c3cc(C(=O)NCc4ccco4)c(=N)n(C4CCCCC4)c3nc12 | 54.4* | 3.3 | -2.5 | 0.6 | -0.2 | 19.0
Cc1ccc(C)c(N2CCN(C(=O)c3cc4ccccn4n3)CC2)c1 | -83.5 | 119.4* | 1.0 | 0.8 | 0.1 | 10.2
CCC(C)NS(=O)(=O)c1ccc(NC(=O)C2CCN(C(=O)c3ccco3)CC2)cc1 (stereo unspecified) | -5.7 | -0.3 | -9.0 | -0.6 | 0.1 | 15.7
CC(C(=O)NCc1ccccc1)N1CCN(c2ccc(F)cc2)CC1 (stereo unspecified) | 4.8 | -0.9 | 4.1 | -3.0 | 0.0 | -8.3
Cc1noc(C)c1CSCc1ccc(Cl)cc1 | 76.1* | -3.2 | 2.0 | 6.7 | -0.1 | -11.5
CCOc1ccc(S(=O)(=O)N2CCN(C(=O)c3cc(C4CC4)nn3-c3ccccc3)CC2)cc1 | 17.9 | 1.8 | -8.6 | 37.0 | 0.1 | 12.6
CCn1nc(C(=O)OCC(=O)c2c[nH]c3ccccc23)c2ccccc2c1=O | 3.8 | -0.6 | 58.2* | -0.2 | 1.8 | 4.6
COc1cccc(N2CCN(S(=O)(=O)c3c(C)[nH]c(C)c3C(=O)N3CCCC3)CC2)c1 | 120.0* | 1.8 | -1.5 | -7.7 | 0.2 | 2.8
CCSc1nnc(NC(=O)C(CC)(C(F)(F)F)C(F)(F)F)s1 | 55.5* | 31.1 | -12.0 | -8.7 | 0.5 | -9.6
C[C@@H]1C(c2ccccc2)=NN(c2ccccc2)[C@H]1C(=O)N1CCOC1=O | -5.0 | -2.8 | -1.2 | 8.3 | 0.1 | 17.4
Cc1ccc2cc(CCNC(=O)c3cccc([N+](=O)[O-])c3)c(=O)[nH]c2c1 | -2.6 | 0.7 | 12.4 | 10.6 | 0.2 | -24.9
CCn1nc(C(=O)NNC(=O)c2cc(Cl)ccc2OC)c2ccccc2c1=O | 1.9 | -0.8 | 66.4* | 8.1 | -0.3 | 2.2
COc1ccc2c(C)cc(SCc3c(C)noc3C)nc2c1 | 55.5* | -0.5 | -15.3 | 20.6 | 0.5 | 7.8
COC(=O)C1CCc2c(ccc3c2CCCC3)C1=O (stereo unspecified) | 15.5 | -8.5 | -19.8 | 0.9 | 0.0 | -2.6

Screening data deposited in PubChem BioAssay by Sanford-Burnham Center for Chemical Genomics.
